The test concerns LEGO organoid PT (PTEN-/-; TP53-/-). In words: bioluminescence (viable cell) signal fold change after vs before treatment, normalised to DMSO (ratio); higher = more tumour cell growth / less inhibition. As to conditions: 10 µM; treatment time 6 days. The protocol: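 Luc2-labelled iPSC-derived glioblastoma-like organoids (LEGOs, genotypes PT = PTEN-/-;TP53-/-, PTCC = plus CDKN2A/B-/-, PTN = plus NF1-/-) were treated with 10 uM drug for 6 days (applied every other day) at 37 C. Bioluminescence imaging was done before treatment and 2 days after the last dose. BLI signals were normalised to the DMSO control on the same day and then to the pre-treatment signal (N=3).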
In the case of `NCC[C@H](O)C(=O)N[C@@H]1C[C@H](N)[C@@H](O[C@H]2O[C@H](CN)[C@@H](O)[C@H](O)[C@H]2O)[C@H](O)[C@H]1O[C@H]1O[C@H](CO)[C@@H](O)[C@H](N)[C@H]1O.O=S(=O)(O)O.O=S(=O)(O)O` [Amikacin disulfate], the bioluminescence worked out at 1.24.

Turning to `Cl.Clc1cccc(Cl)c1NC1=NCCN1` [Clonidine hydrochloride], the bioluminescence was found to be 1.1.

As to `C[C@H](C(=O)O)c1cccc(C(=O)c2ccccc2)c1` [(S)-(+)-Ketoprofen], the bioluminescence amounted to 0.793.

For the compound `CNCCCN1c2ccccc2CCc2ccccc21.Cl` [Desipramine hydrochloride], the bioluminescence is 0.858.

Turning to `CN(C/C=C/C#CC(C)(C)C)Cc1cccc2ccccc12` [Terbinafine], the bioluminescence amounted to 0.601.

Take `Cc1nc2n(c(=O)c1CCN1CCC(c3noc4cc(F)ccc34)CC1)CCCC2O` (configuration not stated) [Paliperidone]: the bioluminescence worked out at 1.4.

With `C[C@@H]1CCN(C(=O)CC#N)C[C@@H]1N(C)c1ncnc2[nH]ccc12` [Tofacitinib], the bioluminescence is 1.24.

Regarding `O=C1CCC(N2C(=O)c3ccccc3C2=O)C(=O)N1` (configuration not stated) [Thalidomide], the bioluminescence was found to be 3.97.

In the case of `Cl.OC(CCN1CCCC1)(c1ccccc1)C1CCCCC1` (configuration not stated) [Procyclidine hydrochloride], the bioluminescence stood at 1.48.

Take `C[C@]12CC[C@@H]3c4ccc(O)cc4CC[C@H]3[C@@H]1CC[C@@H]2O` [Estradiol]: the bioluminescence came to 0.389.

For the compound `Nc1nc2c(ncn2COC(CO)CO)c(=O)[nH]1` [Ganciclovir], the bioluminescence came out at 4.35.

For the compound `NC(=O)c1cnccn1` [Pyrazinamide], the bioluminescence worked out at 0.603.
